Screening data deposited in PubChem BioAssay by several laboratories.
PP5 inh: PP5 phosphatase inhibitors, primary screen, biochemical, fluorescence | Serine/threonine-protein phosphatase 5 (Homo sapiens), P53041 | purified PP5c, OMFP substrate fluorescence | inhibition, % at 6.7 µM | hit rate 0.18% among 320,000;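 active means inhibition above the campaign's mean inhibition across all tested compounds plus 3 SD, cut at about 9.5% in these data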;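 further: 0% = DMSO only and 100% = 100 µM cantharidin control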
Calb FLC: C. albicans growth inhibition with fluconazole, primary screen, CaCi-2 strain, Alamar Blue fluorescence. C. albicans CaCi-2 (fluconazole-resistant clinical isolate) + fluconazole, 48 h. growth inhibition, % (test concentration not listed). hit rate 0.57% among 300,000. AID 1979, 2009;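 active means growth inhibition above about 58% in most replicates, limit read from the data, passing the limit was not always enough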;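 further: all wells also contain fluconazole at 8 µg/ml as a sub-toxic cotreatment; 0% = median of DMSO wells and 100% = median of geldanamycin control wells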
CSC inhib: cancer stem cell viability inhibitors, primary screen, luminescence. cancer stem cell-like cells viability. inhibition, % at 7.5 µM. hit rate 1.1% among 300,000; in the data active means inhibition above about 75%; tested in HMLE shEcad cells
PP1 counter: PP1-alpha phosphatase inhibitors, primary screen, counter-screen for PP5 inhibitor project, biochemical, fluorescence, OMFP substrate, single point. Serine/threonine-protein phosphatase PP1-alpha catalytic subunit (Homo sapiens), P62136. purified PP1alpha. inhibition, % at 6.7 µM. hit rate 0.9% among 320,000. AID 2235, 2010;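 active means inhibition above the mean inhibition of all tested compounds plus 3 SD, computed separately for each screening campaign, cut at about 15% in these data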
Target sequence (P62136 whole entry, looked up): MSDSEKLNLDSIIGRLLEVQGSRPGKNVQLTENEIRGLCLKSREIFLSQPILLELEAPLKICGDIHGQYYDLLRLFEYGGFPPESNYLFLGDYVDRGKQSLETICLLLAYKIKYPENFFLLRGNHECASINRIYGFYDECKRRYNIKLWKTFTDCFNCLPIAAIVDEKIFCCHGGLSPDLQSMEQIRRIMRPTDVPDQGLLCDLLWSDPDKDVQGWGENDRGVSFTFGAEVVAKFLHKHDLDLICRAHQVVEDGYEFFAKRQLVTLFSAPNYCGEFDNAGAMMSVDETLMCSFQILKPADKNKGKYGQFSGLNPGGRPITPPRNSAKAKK
ALR H2O2 inh: inhibitors of human ALR sulfhydryl oxidase, primary screen, biochemical, H2O2 detection, HRP-luminol luminescence, single point. hit rate 3.8% among 290,000. purified ALR, DTT oxidation. inhibition, % (concentration not given with the values). FAD-linked sulfhydryl oxidase ALR (Homo sapiens), P55789;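 active means mean replicate inhibition above about 79%, with every replicate also reaching it, limit read from the data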
* marks the source's active call; other numbers are inactive results; . = not tested or not shown. A selection: hits, their analogues and other compounds. The true share with any hit is near 5.4%.

SMILES	PP5 inh	Calb FLC	CSC inhib	PP1 counter	ALR H2O2 inh
O=C(Nc1ccc(Nc2ccccc2)cc1)C1CC1	1	-21	-2	-3	100*
CCOC(=O)N1CCc2c(sc(NC(=O)c3ccc(Cl)s3)c2C(N)=O)C1	4	.	86*	5	72
COc1cc(/C=C/C(=O)OCC(=O)NCc2ccccc2OC)ccc1O	3	10	10	-3	84*
Cc1nnc(NC(=O)CSc2nnc(CNC(=O)c3ccc(S(=O)(=O)N(C)C)cc3)o2)s1	2	-3	-5	-5	0
COc1ccc(OC)c(C2C(C#N)=C(N)Oc3cc(C)[nH]c(=O)c32)c1 (stereo not given)	4	-5	-5	-1	-17
Cc1ccc2nc(NC(=O)C3CC(=O)N(Cc4ccco4)C3)sc2c1 (stereo not given)	2	4	5	2	0
COc1ccc(N2CCN(C(=O)CCS(=O)(=O)c3ccc(C)cc3)CC2)cc1	1	-4	6	-1	88*
CCOc1ccc(CCNC(=O)C(O)c2ccccc2)cc1 (stereo not given)	2	5	-7	-3	99*
COc1ccc2nc(C)cc(Nc3ccc(N4CCN(C)CC4)cc3)c2c1	-2	-4	22	-1	96*
CCOc1ccc(CCNC(=O)CS(=O)Cc2nc(-c3ccccc3C)oc2C)cc1OCC (stereo not given)	2	-8	4	0	99*
COc1cccc(/C=C2\SC(=S)N(CCC(=O)NC3C=CS(=O)(=O)C3)C2=O)c1 (stereo not given)	1	.	9	3	0
Cn1nnnc1NCc1c(F)cccc1Cl	2	5	.	-2	-1
CN(C)S(=O)(=O)c1ccc(Cl)c(C(=O)Nc2nc3ccccc3[nH]2)c1	1	0	-8	-1	-6
CCSc1nnc(NC(=O)C2CCCN(S(=O)(=O)c3cnc[nH]3)C2)s1 (stereo not given)	1	-4	-6	-4	93*
CCOC(=O)C1CCCN(S(=O)(=O)c2c(C)noc2C)C1 (stereo not given)	-4	12	-10	2	-1
O=C(Nc1ccc(-c2nc3c(ccc4ccccc43)o2)cc1)c1ccco1	1	16	-10	-1	-5
O=S(=O)(Nc1nc2ccccc2nc1Nc1ccc(N2CCOCC2)cc1)c1cc(Cl)ccc1Cl	1	5	86*	1	31
COc1ccccc1C(=O)OCC(=O)Nc1ccccc1OC(F)F	1	1	-21	-4	1
COc1ccc(-c2n(CC(=O)OC3CC(C)CCC3C(C)C)c3ccccc3[n+]2C)cc1 (stereo not given)	.	95*	.	.	.
N#CC1CC(c2ccccc2)=NN1c1ccccc1[N+](=O)[O-] (stereo not given)	2	85*	-4	2	-9
COCCCNC(=S)NNC(=S)Nc1ccc(OC)cc1	0	-19	-5	-1	38
COc1ccc(NC(=S)NN(C)C(=S)Nc2ccc(OC)cc2)cc1	0	-13	123*	-1	99*
Cc1cc(Cn2nc(-c3ccccc3)cc2C(=O)NCc2cccc(C(F)(F)F)c2)on1	6	-8	37	6	-2
O=C(CCCn1c(SCC(=O)c2ccc(O)c(O)c2)nc2ccccc2c1=O)NCC1CCCO1 (stereo not given)	2	-22	1	4	99*
O=C(c1ccc(Cn2c(=O)[nH]c3ccccc3c2=O)cc1)N1CCN(c2ccc(F)cc2)CC1	3	63*	-16	4	-8
SMILES	PP5 inh	Calb FLC	CSC inhib	PP1 counter	ALR H2O2 inh
CN(C)CCCOc1ccc(C(C)(C)c2ccccc2)cc1	3	22	44	4	-4
O=C(NCCN1CCN(C(=O)c2ccc(F)cc2)CC1)c1ccc(F)cc1	3	-5	-6	-2	-2
COc1cc(C2NC(=S)NC(C)=C2C(=O)OC(C)C)ccc1OC(C)C (stereo not given)	1	2	-17	2	96*
CSc1cccc(NC(=O)COC(=O)c2ccccn2)c1	1	.	.	-3	.
CC1CC(Nc2ccccc2N)=CC(=O)O1 (stereo not given)	3	4	6	0	86*
C[C@H](NC(=O)C1CCN(S(=O)(=O)c2ccccc2)CC1)C(=O)NCc1ccccn1	3	-5	-1	-2	-1
N#Cc1ccsc1NC(=O)c1cccc(-n2cnnn2)c1	-5	18	18	5	3
C#C[C@]1(O)CC[C@H]2[C@@H]3CCc4cc(OC5CCCC5)ccc4[C@H]3CC[C@@]21C	3	.	98*	6	.
